The supplement of paper PMC11417369
In all, about 25,000 sequences were measured (“ln(normalized median fluorescence intensity)”: median about 9.3, highest 2% from about 10 on). Shown is part of a subset that was picked to be rich in the highest values.

tested on: PF3D7_0420300 AP2 domain 1 (GST-tagged); assay: gcPBM binding intensity (ln(normalized median fluorescence intensity)); higher = stronger DNA binding
In short: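 In this array assay, P. falciparum DNA-binding domains with a GST tag, expressed in E. coli, were applied for 1 h to primer-extended double-stranded 36-bp intergenic genomic probes and negative controls on an Agilent 4 × 180k array. Bound protein was visualised with Alexa488 anti-GST antibody at 488 nm. Binding intensity is the highest Masliner-normalised natural-log median intensity across replicate spots of either probe orientation.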

Sequence	gcPBM binding intensity (ln)
TACACCCACCCACATACACACACATACACATATATA [CACACA_site8503]	10.2
ATTTTTTTCATAGACACACACAATATATCTGTTTCC [CACACA_site3023]	9.83
AAAAAAAGTTATATTACACACTTTATTCGTTAACTT [CACACA_site3013]	9.47
AAAAGATAATTATGCACACACACACCCAGACACAAC [CACACA_site5428]	10.1
TGTTCTTTGTTCAGCGCATGTAAAATAAAATAAAAT [TGCATGCA_site629]	9.04
AGATATAAGAAAAGCACACACACACCCAAAAAAAAA [CACACA_site2826]	10.2
ATTAAATATATTTTGCGTACACAAAAAAATACGTTC [XGTACX_site3862]	9.15
AAAAAAAACAGACACACACACATTCAATATAAAACA [CACACA_site41]	10.2
AAAAAATCAAAACACACACACACACCCAAAAAAAAA [CACACA_site1444]	10.1
TAAATAAATTTATACACACACACACCCATATATATA [CACACA_site849]	10.2
AAAAAACAAAAACACACACACACATATATATATATA [CACACA_site3654]	10.2
CCTATAAATGCATTCACACATATATATTTATATTAT [CACACA_site6086]	9.26
AAAAAAAACAGACACACACACACATATACATACATA [CACACA_site2665]	10.2
TAATAATAGTAAATATGTACATATATATATATATAG [XGTACX_site4602]	9.26
TATATACATAAAATTTGTACATATATATATATATAT [XGTACX_site3214]	9.28
TAATTTTTTTAAAAGCGTACATTTAAAAAAAAATAT [XGTACX_site2736]	8.76
TATATACGCATGCGCACACACAAGTGGGAAATTTGG [CACACA_site1785]	9.52
GATGTATTCATACATGCACACGTACATATTTAAATA [CACACA_site9299]	9.34
AAAAAAAAAACATACACACACACAAATATTTATATA [CACACA_site437]	10.1

Sequence	gcPBM binding intensity (ln)
CATATATATTTGTTCACACACACACCCAAAAAAAAA [CACACA_site2476]	9.99
TAATAAATAAGACACACACACATATATATATATTAT [CACACA_site1389]	10.2
TACATATATTATTGCACACATATAAAATACCCCCAA [CACACA_site3895]	9.82
AAACCGTGGGAGCACACACACACACCGACACATATA [CACACA_site4338]	10.1
TTAATACATTAAATATGTACTTATATATCTCAACTA [XGTACX_site3997]	9.11
AAGAATCATATTTAAACACACATACAGATATATATA [CACACA_site5787]	9.51
TGAAAGAACCTGATTACACACATAAATTATATATAT [CACACA_site26]	9.54
AAAACATACCTATATACACACATATAAATATAAATA [CACACA_site6956]	9.71
AAAAAAAAAAGACACACACACATATAAATATAAATA [CACACA_site6899]	10.2
CATATACACCAACACACACACACACCCACAAAAAAA [CACACA_site496]	10.2
ATACTAAATGAACACACACACATATATATATATAAT [CACACA_site4232]	10.1
GAATAAAAAATTGGCACACATAAATATATGGATATA [CACACA_site3047]	9.46
ACAAAATAAAAACACACACACAAACACAAAAAAATA [CACACA_site3390]	10.3
AAAAAAATGAAACACACACACACATATATATATATA [CACACA_site1043]	9.93
AATATATAGCTAAAAACACACAAATATATACGCATA [CACACA_site3608]	9.69
AAAAAAAACGAACACACACACATTCAATATAAAACA [CACACA_site6170]	10.2
AATAGAGTTGAATGCACACATACAAATTTTTAGTTT [CACACA_site3564]	9.33
TAGTATAATATGAACACACACACACGCACAAAAAAA [CACACA_site7035]	10.1
AAATTTACAATACATTGTACATATTAATAATATTCC [XGTACX_site3646]	9.17

Sequence	gcPBM binding intensity (ln)
CTAAAATACGGACACACACACACATATATATATATA [CACACA_site6138]	10.2
TTAATTAGAAATCATACACACATATAAATAAATATA [CACACA_site6225]	9.6
TATATAAACACGTACACACACATATAGGTATTTATA [CACACA_site7615]	9.97
GGGAAAATAAATAAAGTGCAGATATTAAAAGTTGTA	9.41
GTTTGTATGTCCAAATGTACATATGATTTTATGAAA [XGTACX_site6595]	9.2
TTTCAAAATGTGTAAAATAAAAATAATATCATTACA [TGCATGCA_negctrl_site521]	9.08
ATAAATAAAAAACACACACACACACCCAAAAAAAAA [CACACA_site2624]	10.1
GATTAAAATCAAAGGTGTACGCACAAATAAGTCCCA [XGTACX_site4360]	9.3
TAGACTCCCAGACACACACACACACCCATATAATAT [CACACA_site593]	10.2
AACACATACAAACACACACACAAAAAAAAAAAAAAA [CACACA_site393]	9.78
TTATACTGTTTCAGAAAAATAAAGAATGAAAGTATT [XGTACX_negctrl_site230]	9.23
AAAATAAAATAAAACACAAAAAAATAAAACAAAATA [CACACA_negctrl_site16]	9.8
AATAAAAACAAACAAAAAAACAAATAAATAAATAAA [CACACA_negctrl_site483]	9.65
ATAATCCTGAAACACACACACACACCCATAAATAAA [CACACA_site481]	10.1
TACAGACATACATACACACATACATATATATATATA [CACACA_site1940]	9.67
TAAAAATTGAAGCACACACACAAAAGAAATACAATA [CACACA_site1113]	10.2
TTTGTGATATTATATTGTACCCTATATTTATTATAA [XGTACX_site4240]	9.56
AAAAAAAATAAACACACACACATACCCATAAATATA [CACACA_site5980]	10.1
